These results are taken from PubChem BioAssay AID540276 (National Center for Advancing Translational Sciences (NCATS), 2011).

Molecules are shown by their SMILES. The campaign covered roughly 300,000 compounds. About 5,400 (1.8%) were called active. Not shown: some 28% with an inconclusive outcome. This is one part of a sample in which actives are shown more often than they occur. Calls come from the whole dose curve; tested in HEK293 cells.
% is set by controls: 0 for no effect and ±100 for the full control effect; potency is the fitted concentration of half-maximal effect.

A short description of the assay: qHTS for inhibitors of binding or entry into cells for Marburg Virus. Particulars: Marburg virus pseudotyped entry inhibition, cell reporter; series mostly up to 37.8 µM; activity change, negative = inhibition: at the top concentration. On the technique in general: qHTS replaces the single test concentration by a dilution series.
For `O=C(COc1ccc(S(=O)(=O)N2CCOCC2)cc1Cl)N1CCOCC1`, the “activity change, negative = inhibition” value was 5.41% [at 46.1 µM] (inactive).
On to `O=C(c1ccc2c(c1)N(Cc1ccccc1)C(=O)c1ccccc1S2(=O)=O)N1CCCC1`, for which the “activity change, negative = inhibition” value is -4.79% [at 46.1 µM] (inactive).
On to `O=[N+]([O-])c1ccc(C=Nc2ccc(Cl)cc2Cl)s1`, for which the Potency was 5.8 µM (active).
For `O=C(CSc1ncnc2c1nnn2Cc1ccc(F)cc1)NC1CCCC1`, the “activity change, negative = inhibition” value was 1.23% [at 46.1 µM] (inactive).
As for `CC(=O)c1ccc(S(=O)(=O)Nc2ccc(-c3ccc4nncn4n3)cc2)cc1`, the “activity change, negative = inhibition” value is -15.7% (inactive).
As for `Cc1ccnc(NC(=O)c2ccoc2C)c1`, the “activity change, negative = inhibition” value is 10.2% (inactive).
As for `CC1=C(C(=O)NC2CC(C)(C)Cc3c2cnn3-c2ccc(C)cc2)OCCO1` (stereo not drawn), the “activity change, negative = inhibition” value was -19.3% (inactive).
With `S=C(c1ccccc1)N1CCCC1`, the Potency entry was “inactive”.
With `O=C(NCc1nnc(SCC(=O)N2CCCCCC2)o1)c1ccc(F)cc1`, the “activity change, negative = inhibition” value was -7.97% (inactive).
For the compound `COc1ccc(NC(=O)c2nc(-n3nc(C)cc3C)ccc2Cl)cc1Cl`, the “activity change, negative = inhibition” value was 9.49% (inactive).
As for `CCCCNC1(C#N)CCN(Cc2ccccc2)CC1`, the “activity change, negative = inhibition” value is 0.651% (inactive).
In the case of `COc1cc(/C=N/Nc2nc3ccccc3s2)ccc1O`, the Potency is 10 µM (active).
`Cc1ccsc1C(=O)NNC(=O)COc1ccc(Br)cc1`: the “activity change, negative = inhibition” value was 1.92% (inactive).
For `O=C(CSC(=S)N1CCOCC1)c1cc(Br)cc(Br)c1O`, the “activity change, negative = inhibition” value was 11.4% [at 46.1 µM] (inactive).
Take `O=[N+]([O-])c1ccccc1/C=C/CN1CCCC(CO)C1` (stereo not drawn): the “activity change, negative = inhibition” value is 15.6% (inactive).
The same measure, in the same setting: then `CCOc1ccc(NC(=O)c2cn(C3CCCCC3)c(=O)c3c2c2ccccc2n3C)cc1`, with 0.938% [at 46.1 µM] (inactive); and `O=C(Nc1c(Br)cc2c(c1Br)Cc1cc([N+](=O)[O-])ccc1-2)C(Cl)Cl`, with 12.8% (inactive).
With `O=C(NCc1ccc2c(c1)OCO2)c1ccc2c(c1)C(=O)N(CC1CCCO1)C2=O` (stereo not drawn), the “activity change, negative = inhibition” value was 10.7% (inactive).
Turning to `O=C(Nc1cnn(Cc2ccc(Cl)cc2)c1)C1CCCC1`, the “activity change, negative = inhibition” value is 2.69% (inactive).
Regarding `COc1ccc(CCNc2nc(C)cc(C)n2)cc1OC`, the “activity change, negative = inhibition” value was 0.762% [at 46.1 µM] (inactive).
In the case of `CC(C)(C)C(=O)Nc1cccc(-c2ccc[nH]2)n1`, the “activity change, negative = inhibition” value is -0.354% (inactive).
Consider `CCN(CC(=O)Nc1ccc(OC)cc1)C(=O)c1ccc(Cl)c(S(=O)(=O)N2CCCC2)c1`, for which the “activity change, negative = inhibition” value was 1.55% (inactive).
As to `Cc1cccc(CN2CCC(n3nccc3NC(=O)c3ccccc3C)CC2)n1`, the “activity change, negative = inhibition” value was 5.62% (inactive).
Still for that read-out and setting: next, `COCCNc1nc(N)c([N+](=O)[O-])c(N2CCCCCC2)n1`: 4.6% [at 46.1 µM] (inactive).
With `CCN1/C(=C/c2ccc3ccc(C)cc3[n+]2CC)Sc2ccccc21`, the Potency was 5.01 µM (active).
Turning to `Cc1cc(S(=O)(=O)NCC(C)C)ccc1OCC(=O)NC1CC1`, the “activity change, negative = inhibition” value is 9.84% (inactive).
With `CCN(CCCNC(=O)c1cc2c(=O)n(CC)c3ccccc3c2s1)Cc1ccccc1`, the Potency was 4.47 µM (active).
In the case of `Cc1csc(SCC(=O)Nc2sccc2C#N)n1`, the Potency was 4.47 µM (active).
`CC(C)c1nc(NC[C@H]2CCCO2)c(C#N)c2c1COC(C)(C)C2`: the “activity change, negative = inhibition” value is -28.1% (inactive).
For `CCCn1c(NCc2ccccc2F)nc2ccccc21`, the “activity change, negative = inhibition” value is 8.16% [at 46.1 µM] (inactive).
Regarding `NS(=O)(=O)c1cccc(NC(=O)COC(=O)c2cc([N+](=O)[O-])ccc2N2CCCC2)c1`, the “activity change, negative = inhibition” value was -19.3% (inactive).
For `Cc1cc(NC[C@@H]2CCCO2)n2c(nc3ccccc32)c1C#N`, the “activity change, negative = inhibition” value was 1.22% [at 46.1 µM] (inactive).
On to `Oc1ccc(-n2nnnc2SCc2c(F)cccc2Cl)cc1`, for which the “activity change, negative = inhibition” value was -9.4% [at 46.1 µM] (inactive).
As to `COc1cccc(NC(=O)C[C@H]2SC(=Nc3ccccc3)NC2=O)c1`, the “activity change, negative = inhibition” value is -24.7% (inactive).
For `O=C(CSC(=S)N1CCOCC1)c1ccccc1`, the Potency is 7.31 µM (active).
With `CCn1cc(CN2CCC(C(=O)Nc3cccc(-c4cccc(Cl)c4)c3)CC2)cn1`, the Potency was 12.6 µM (active).
With `CC1(c2ccccc2)NC(=O)N(CC(=O)Nc2cc(Cl)ccc2N2CCOCC2)C1=O` (stereo not drawn), the “activity change, negative = inhibition” value was 2.18% (inactive).
Regarding `CN(C)C(=O)c1ccc(NC(=O)c2ccccc2-c2ccccc2)cc1`, the “activity change, negative = inhibition” value was 0.637% [at 46.1 µM] (inactive).
Take `COCCCn1c(SCC(=O)Nc2ccccc2)nnc1-c1ccncc1`: the “activity change, negative = inhibition” value was -0.876% [at 46.1 µM] (inactive).
Take `Cc1nn(-c2ccccc2)c(C)c1NC(=O)COc1ccc(Cl)cc1Cl`: the Potency was 11.6 µM (active).
As to `O=C(COC(=O)c1ccc(F)cc1)Nc1nc2ccc([N+](=O)[O-])cc2s1`, the “activity change, negative = inhibition” value was 0.764% (inactive).
Still for that read-out and setting: then `CCOc1ccc2ccccc2c1/C=N/NC(=O)c1c(C)cc(C)[nH]c1=O`, with 22% [at 46.1 µM] (inactive); and `CCc1ccc(N(C(=O)c2csnn2)C(C(=O)NC2CCCCC2)c2ccncc2)cc1` (stereo not drawn), with 6.59% [at 46.1 µM] (inactive).
On to `CC[C@@H]1Cc2cc(O)ccc2C2=C1c1ccc(O)cc1C[C@H]2CC`, for which the Potency is 35.5 µM (active).
With `Cc1cc([N+](=O)[O-])c(=O)[nH]c1C`, the “activity change, negative = inhibition” value is 19.3% (inactive).
Regarding `C/C(Cl)=C\Cn1c(Nc2cccc(C)c2)nc2c1c(=O)n(C)c(=O)n2C`, the Potency was 11.6 µM (active).
For `O=C(NC1(C(F)(F)F)N=C(c2ccccc2)N(C2CCCCC2)C1=O)c1ccccc1F` (stereo not drawn), the “activity change, negative = inhibition” value is -21.3% [at 46.1 µM] (inactive).
As to `CC1CN(C(=S)SCC(=O)c2ccccc2)CC(C)O1` (stereo not drawn), the “activity change, negative = inhibition” value was -3.47% (inactive).
On the same count and under the same terms, then `Cc1cc(C)nc(Nc2cc([N+](=O)[O-])ccc2C)n1`, with -0.158% [at 46.1 µM] (inactive).
Still for that read-out and setting: next, `Cc1noc(C)c1CSCC(=O)N(CCC(C)C)c1c(N)n(Cc2ccccc2)c(=O)[nH]c1=O`: -5.09% (inactive); `COc1ccc(/C=C/C(=O)Nc2cccnc2)cc1OC`: -4.12% [at 46.1 µM] (inactive); `COc1ccc(-n2c(C)nc3c(cnn3-c3ccc(F)cc3)c2=O)cc1`: 13% [at 46.1 µM] (inactive).
Turning to `Cc1cccc(OCC(=O)Nc2ccc(C(=O)O)cc2NC(=O)COc2cccc(C)c2)c1`, the “activity change, negative = inhibition” value was -5.1% (inactive).
